Test results taken from publication PMC4336329 (PLoS ONE, 2015).
The campaign covered roughly 310,000 compounds. About 14,000 (4.5%) showed an effect of 50% or more. The effect is printed as a negative number. This excerpt belongs to a sample that is enriched for strong results.

Target: human ether-à-go-go-related gene (hERG) potassium channel (human, UniProt Q12809)
Assay: primary screen, population patch clamp on CHO cells stably expressing hERG; higher = less effect of the substance
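Further: peak tail current of the secondary pulse compared with the same well before compound.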

Sequence of human ether-à-go-go-related gene (hERG) potassium channel (Q12809 whole entry, looked up): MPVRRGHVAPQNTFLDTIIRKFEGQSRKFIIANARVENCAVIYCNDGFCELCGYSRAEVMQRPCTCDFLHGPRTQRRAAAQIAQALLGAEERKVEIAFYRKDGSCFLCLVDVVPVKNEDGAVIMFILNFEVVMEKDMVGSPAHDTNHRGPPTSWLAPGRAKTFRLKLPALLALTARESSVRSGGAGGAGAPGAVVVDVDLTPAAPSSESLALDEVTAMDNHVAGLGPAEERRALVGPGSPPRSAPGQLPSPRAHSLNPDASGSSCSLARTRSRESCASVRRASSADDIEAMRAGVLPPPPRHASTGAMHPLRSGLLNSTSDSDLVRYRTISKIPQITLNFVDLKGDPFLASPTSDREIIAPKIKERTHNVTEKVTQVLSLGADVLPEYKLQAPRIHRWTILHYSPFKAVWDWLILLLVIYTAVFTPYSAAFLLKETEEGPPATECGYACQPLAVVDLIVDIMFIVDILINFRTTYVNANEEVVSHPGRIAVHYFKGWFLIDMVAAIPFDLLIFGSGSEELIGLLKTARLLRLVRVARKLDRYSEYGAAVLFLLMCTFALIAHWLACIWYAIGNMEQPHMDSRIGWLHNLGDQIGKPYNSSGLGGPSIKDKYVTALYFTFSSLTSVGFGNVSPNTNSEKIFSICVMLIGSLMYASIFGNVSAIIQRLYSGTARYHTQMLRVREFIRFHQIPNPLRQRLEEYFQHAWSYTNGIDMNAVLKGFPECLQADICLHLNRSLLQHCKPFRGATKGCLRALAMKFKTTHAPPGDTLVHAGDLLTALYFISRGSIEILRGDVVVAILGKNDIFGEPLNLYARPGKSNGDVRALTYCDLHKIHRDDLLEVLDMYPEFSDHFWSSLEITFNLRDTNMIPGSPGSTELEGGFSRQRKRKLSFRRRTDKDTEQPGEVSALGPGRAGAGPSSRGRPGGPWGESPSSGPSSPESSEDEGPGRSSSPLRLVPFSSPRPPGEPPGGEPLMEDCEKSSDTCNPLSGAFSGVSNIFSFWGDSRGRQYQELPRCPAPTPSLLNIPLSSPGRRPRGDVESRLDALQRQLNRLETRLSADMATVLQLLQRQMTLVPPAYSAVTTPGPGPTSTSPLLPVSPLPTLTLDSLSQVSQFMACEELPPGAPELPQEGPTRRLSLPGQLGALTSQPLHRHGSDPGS

Question: `COc1ccc(CN(C)Cc2c(O)ccc3cc(Br)ccc23)cc1OC` was tested. Which “hERG current change (%, negative = inhibition) at 10uM” value did it give?
Answer: -37.3%

Question: With `CN(C)CCCCOc1cccc(Br)c1.O=C(O)C(=O)O` as the molecule, how does the “hERG current change (%, negative = inhibition) at 10uM” value read?
Answer: -23.7%

Question: How did the “hERG current change (%, negative = inhibition) at 10uM” value turn out when `Cc1nn(-c2ccccc2)c(N)c1Sc1ccc([N+](=O)[O-])cc1` was run?
Answer: -75.2%

Question: Which “hERG current change (%, negative = inhibition) at 10uM” value does the source give for `CN(C(=O)c1cc([N+](=O)[O-])ccc1N1CCCC1)C1CCCCC1` here?
Answer: 1.07%

Question: Which “hERG current change (%, negative = inhibition) at 10uM” value does the source give for `CCCC(=O)Nc1nnc(Cc2ccccc2)s1` here?
Answer: -0.72%

Question: For `Cc1cccc(CN2CCC(CNC(=O)Nc3ccc(F)c(Cl)c3)CC2)c1`, which “hERG current change (%, negative = inhibition) at 10uM” value is on record?
Answer: -74.9%

Question: With `COc1cccc(NC(=O)CN(C)C(=O)c2ccc(N3CCCCC3)c([N+](=O)[O-])c2)c1` as the molecule, how does the “hERG current change (%, negative = inhibition) at 10uM” value read?
Answer: -12.9%

Question: With `CCOC(=O)c1cc(NC(=O)c2ccc(C)cc2)c(=O)oc1C(F)(F)F` as the molecule, how does the “hERG current change (%, negative = inhibition) at 10uM” value read?
Answer: -2.5%

Question: `COc1ccc(/C(O)=C/C(=O)C(=O)Nc2c(C)n(C)n(-c3ccccc3)c2=O)cc1` was tested. Which “hERG current change (%, negative = inhibition) at 10uM” value did it give?
Answer: 8.01%

Question: How did the “hERG current change (%, negative = inhibition) at 10uM” value turn out when `COc1ccc(CCNC(C)C(=O)Nc2ccc(S(N)(=O)=O)cc2)cc1` (centres unmarked) was run?
Answer: -9.23%

Question: How did the “hERG current change (%, negative = inhibition) at 10uM” value turn out when `C/C(CC(=O)Nc1ccc2c(c1)OCCO2)=N\NC(=O)Cc1ccccc1` was run?
Answer: -9.4%

Question: How did the “hERG current change (%, negative = inhibition) at 10uM” value turn out when `CCc1noc(C)c1C(=O)OCC(=O)c1ccc(OC)c(OC)c1` was run?
Answer: -5.3%

Question: For `O=c1[nH]c2cccnc2n1Cc1ccccc1`, which “hERG current change (%, negative = inhibition) at 10uM” value is on record?
Answer: 7.67%

Question: `CC1CC(c2ccccc2)n2nc(NC(=O)c3ccco3)nc2N1` (centres unmarked) was tested. Which “hERG current change (%, negative = inhibition) at 10uM” value did it give?
Answer: 24.6%

Question: For `CCOc1cc(N2CCOCC2)c(OCC)cc1NC(=O)COC(=O)c1cc(C)cc(C)c1`, which “hERG current change (%, negative = inhibition) at 10uM” value is on record?
Answer: -3.29%

Question: `COc1cc(/C=N/NC(=O)COc2ccc(-n3cnnn3)cc2)ccc1OCC(N)=O` was tested. Which “hERG current change (%, negative = inhibition) at 10uM” value did it give?
Answer: 17.3%

Question: Which “hERG current change (%, negative = inhibition) at 10uM” value does the source give for `Cc1nnc(SCC(=O)N(Cc2ccccc2)C(C)C)n1-c1ccccc1` here?
Answer: -5.28%

Question: With `COc1ccccc1C(=O)Nc1ccnn1C1CCN(C2CCSCC2)CC1` as the molecule, how does the “hERG current change (%, negative = inhibition) at 10uM” value read?
Answer: -70.9%

Question: `CC(C)n1cc(CN2CCC(n3nccc3NC(=O)CCCc3ccccc3)CC2)cn1` was tested. Which “hERG current change (%, negative = inhibition) at 10uM” value did it give?
Answer: -26%

Question: For `C=CCn1c(COc2ccccc2)nnc1SC(C)C(=O)N/N=C/c1cc(Cl)ccc1O` (centres unmarked), which “hERG current change (%, negative = inhibition) at 10uM” value is on record?
Answer: 0.335%

Question: For `Cc1coc2cc3oc(=O)c(CCC(=O)N4CCC(C(=O)O)(c5ccccc5)CC4)c(C)c3cc12`, which “hERG current change (%, negative = inhibition) at 10uM” value is on record?
Answer: 0.933%

Question: With `CN(CCc1ccccn1)C(=O)Nc1ccc(C(C)(C)C)cc1` as the molecule, how does the “hERG current change (%, negative = inhibition) at 10uM” value read?
Answer: -19.3%

Question: For `COc1ccccc1Nc1nc(N)nc(CN2CCN(Cc3ccc4c(c3)OCO4)CC2)n1`, which “hERG current change (%, negative = inhibition) at 10uM” value is on record?
Answer: -78.1%

Question: For `COc1ccc(CN2CCN(S(=O)(=O)c3ccc(F)cc3)CC2)c(OC)c1OC.O=C(O)C(=O)O`, which “hERG current change (%, negative = inhibition) at 10uM” value is on record?
Answer: -23.4%

Question: With `CC1(C)c2[nH]c3ccccc3c2C[C@@H]2C(=O)N(Cc3ccccc3Cl)C(=O)N21` as the molecule, how does the “hERG current change (%, negative = inhibition) at 10uM” value read?
Answer: 15.4%

Question: How did the “hERG current change (%, negative = inhibition) at 10uM” value turn out when `CC(=O)OCc1c(C(F)(F)F)nn(C)c1Oc1cccc(C(F)(F)F)c1` was run?
Answer: 2.3%

Question: `COc1ccccc1CNC(=O)COC(=O)c1cc([N+](=O)[O-])ccc1N1CCOCC1` was tested. Which “hERG current change (%, negative = inhibition) at 10uM” value did it give?
Answer: -48.9%

Question: How did the “hERG current change (%, negative = inhibition) at 10uM” value turn out when `C[n+]1ccccc1/C=C/c1cc(Br)ccc1O.[I-]` was run?
Answer: 14.7%

Question: For `COc1cc(CC(=O)OCC(=O)NC2CC2)cc(OC)c1OC`, which “hERG current change (%, negative = inhibition) at 10uM” value is on record?
Answer: 10.4%

Question: For `COc1ccc(NC(=S)N2CCN(c3ccc([N+](=O)[O-])cc3)CC2)cc1OC`, which “hERG current change (%, negative = inhibition) at 10uM” value is on record?
Answer: -77.3%

Question: `O=C(NC(NC1CCS(=O)(=O)C1)C(=O)c1ccccc1)c1ccc(Cl)cc1` (centres unmarked) was tested. Which “hERG current change (%, negative = inhibition) at 10uM” value did it give?
Answer: -51.6%

Question: How did the “hERG current change (%, negative = inhibition) at 10uM” value turn out when `CCOc1ncccc1C(=O)NCCCSc1ccccc1` was run?
Answer: -35.9%

Question: Which “hERG current change (%, negative = inhibition) at 10uM” value does the source give for `Cc1nc2sccn2c1-c1csc(NCc2ccccc2)n1` here?
Answer: 6.86%

Question: For `COC(=O)c1ccc(Oc2c(Cl)cccc2[N+](=O)[O-])cc1`, which “hERG current change (%, negative = inhibition) at 10uM” value is on record?
Answer: 3.65%

Question: With `O=C(CSc1ccc(F)cc1)Nc1ccc(N2CCOCC2)c(Cl)c1` as the molecule, how does the “hERG current change (%, negative = inhibition) at 10uM” value read?
Answer: -20.3%

Question: Which “hERG current change (%, negative = inhibition) at 10uM” value does the source give for `O=C(NN1C(=O)c2ccccc2C1=O)c1ccncc1` here?
Answer: 10.4%

Question: Which “hERG current change (%, negative = inhibition) at 10uM” value does the source give for `Cc1ccc(NC(=S)N(CCCN2CCN(C)CC2)Cc2cccs2)cc1` here?
Answer: -51.3%

Question: Which “hERG current change (%, negative = inhibition) at 10uM” value does the source give for `CCOc1cc([C@@H]2C[C@H]3CN(c4ccccc4)C(=O)[C@]34CCCN24)ccc1OC` here?
Answer: -10.4%

Question: For `COc1cccc(CN2CCN(C3CSCCSC3)CC2CCO)c1` (centres unmarked), which “hERG current change (%, negative = inhibition) at 10uM” value is on record?
Answer: -13%

Question: With `O=C1CCC(=O)N1CC(=O)N1c2ccccc2Sc2ccccc21` as the molecule, how does the “hERG current change (%, negative = inhibition) at 10uM” value read?
Answer: 3.19%

Question: How did the “hERG current change (%, negative = inhibition) at 10uM” value turn out when `CCC1(CC)C(=O)C2=C3C1[C@H](C(=O)OC)C=C(C(=O)OC)C[C@H]3[C@H]1C(=O)N(CC(=O)OC)C(=O)[C@H]1[C@H]2C` (some centres unmarked) was run?
Answer: 5.84%

Question: Which “hERG current change (%, negative = inhibition) at 10uM” value does the source give for `CCCn1nnnc1NCc1ccc(C(C)C)cc1` here?
Answer: 4.94%

Question: With `CSc1ccc(/C=N/NC(=O)CN2CCN(Cc3ccc(Cl)cc3)CC2)cc1` as the molecule, how does the “hERG current change (%, negative = inhibition) at 10uM” value read?
Answer: -35.1%

Question: With `COc1ccc(NC(=O)c2ccc(-c3ccc([N+](=O)[O-])cc3)o2)cc1` as the molecule, how does the “hERG current change (%, negative = inhibition) at 10uM” value read?
Answer: -33.1%

Question: Which “hERG current change (%, negative = inhibition) at 10uM” value does the source give for `O=C(NC1CCN(S(=O)(=O)c2cccc(F)c2)CC1)c1ccc(F)cc1` here?
Answer: 14.6%

Question: How did the “hERG current change (%, negative = inhibition) at 10uM” value turn out when `COc1ccc(NC(=O)CN(C)CC(=O)NC2CCC(C)CC2)cc1` (centres unmarked) was run?
Answer: 0.408%

Question: How did the “hERG current change (%, negative = inhibition) at 10uM” value turn out when `Cc1ccc(N2CC(C(=O)NCCc3ccc(S(N)(=O)=O)cc3)CC2=O)cc1` (centres unmarked) was run?
Answer: 22.5%

Question: For `O=C(CSc1nc(NS(=O)(=O)c2ccccc2)cc(=O)[nH]1)Nc1ccccc1C(F)(F)F`, which “hERG current change (%, negative = inhibition) at 10uM” value is on record?
Answer: 9.04%

Question: Which “hERG current change (%, negative = inhibition) at 10uM” value does the source give for `COc1ccc([N+](=O)[O-])cc1NC(=O)C1(c2ccc(OC)c(OC)c2)CCOCC1` here?
Answer: -14.4%

Question: For `Cn1cnnc1Sc1ccc(C(=O)NCCC23CC4CC(CC(C4)C2)C3)cc1[N+](=O)[O-]`, which “hERG current change (%, negative = inhibition) at 10uM” value is on record?
Answer: 12.9%

Question: `O=c1nc(-c2ccccc2)n(-c2ccccc2)[nH]1` was tested. Which “hERG current change (%, negative = inhibition) at 10uM” value did it give?
Answer: 1.69%

Question: With `O=C(COC(=O)C1CCN(S(=O)(=O)c2cc([N+](=O)[O-])ccc2Cl)CC1)Nc1ncc(Cl)cc1Cl` as the molecule, how does the “hERG current change (%, negative = inhibition) at 10uM” value read?
Answer: -57.6%

Question: With `Br.CN1CCN(CC(=O)c2cc(C(C)(C)C)c(O)c(C(C)(C)C)c2)CC1` as the molecule, how does the “hERG current change (%, negative = inhibition) at 10uM” value read?
Answer: -13.3%

Question: `COc1ccc(OC)c2sc(N(CCCN(C)C)C(=O)CCS(=O)(=O)c3ccccc3)nc12.Cl` was tested. Which “hERG current change (%, negative = inhibition) at 10uM” value did it give?
Answer: -70.5%

Question: `O=C(CN1CCCCCC1)Nc1ccccc1Cl` was tested. Which “hERG current change (%, negative = inhibition) at 10uM” value did it give?
Answer: 6.75%

Question: For `CC(NC(=O)NCCCC(=O)O)(C(F)(F)F)C(F)(F)F`, which “hERG current change (%, negative = inhibition) at 10uM” value is on record?
Answer: 11.3%

Question: For `COCCCNC(=O)c1ccccc1Sc1ccc(NC(C)=O)nc1`, which “hERG current change (%, negative = inhibition) at 10uM” value is on record?
Answer: 25.8%

Question: `O=C1CSC(c2ccccc2[N+](=O)[O-])N1CCc1ccccc1` (centres unmarked) was tested. Which “hERG current change (%, negative = inhibition) at 10uM” value did it give?
Answer: -41%

Question: `Cc1cc(C(=O)N2CC=C(c3ccccc3)CC2)c2ccccc2n1` was tested. Which “hERG current change (%, negative = inhibition) at 10uM” value did it give?
Answer: -52.9%
